Assay results taken from ChEMBL document CHEMBL1961873, “Compounds: GSK PKIS; Assays: Nanosyn kinase panel” (2012).

Legend:
[1] = biological target: Platelet-derived growth factor receptor beta (Homo sapiens) (UniProt P09619); settings: at 1 µM;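 also: each value is a mean percent inhibition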
[2] = biological target: Tyrosine-protein kinase FRK (Homo sapiens) (UniProt P42685); settings: at 0.1 µM
[3] = biological target: Tyrosine-protein kinase FRK (Homo sapiens) (UniProt P42685); settings: at 1 µM
[4] = biological target: Protein-tyrosine kinase 2-beta (Homo sapiens) (UniProt Q14289); settings: at 0.1 µM
[5] = biological target: Protein-tyrosine kinase 2-beta (Homo sapiens) (UniProt Q14289); settings: at 1 µM
[6] = biological target: Proto-oncogene tyrosine-protein kinase receptor Ret (Homo sapiens) (UniProt P07949); settings: at 0.1 µM
[7] = biological target: Proto-oncogene tyrosine-protein kinase receptor Ret (Homo sapiens) (UniProt P07949); settings: at 1 µM
[8] = test system: Proto-oncogene tyrosine-protein kinase receptor Ret (Homo sapiens), P07949 [V804L]; settings: at 0.1 µM
[9] = test system: Proto-oncogene tyrosine-protein kinase receptor Ret (Homo sapiens), P07949 [V804L]; settings: at 1 µM
[10] = test system: Proto-oncogene tyrosine-protein kinase receptor Ret (Homo sapiens), P07949 [Y791F]; settings: at 0.1 µM
Sequence of Proto-oncogene tyrosine-protein kinase receptor Ret (Homo sapiens), P07949 [Y791F] (P07949 whole entry Y791F): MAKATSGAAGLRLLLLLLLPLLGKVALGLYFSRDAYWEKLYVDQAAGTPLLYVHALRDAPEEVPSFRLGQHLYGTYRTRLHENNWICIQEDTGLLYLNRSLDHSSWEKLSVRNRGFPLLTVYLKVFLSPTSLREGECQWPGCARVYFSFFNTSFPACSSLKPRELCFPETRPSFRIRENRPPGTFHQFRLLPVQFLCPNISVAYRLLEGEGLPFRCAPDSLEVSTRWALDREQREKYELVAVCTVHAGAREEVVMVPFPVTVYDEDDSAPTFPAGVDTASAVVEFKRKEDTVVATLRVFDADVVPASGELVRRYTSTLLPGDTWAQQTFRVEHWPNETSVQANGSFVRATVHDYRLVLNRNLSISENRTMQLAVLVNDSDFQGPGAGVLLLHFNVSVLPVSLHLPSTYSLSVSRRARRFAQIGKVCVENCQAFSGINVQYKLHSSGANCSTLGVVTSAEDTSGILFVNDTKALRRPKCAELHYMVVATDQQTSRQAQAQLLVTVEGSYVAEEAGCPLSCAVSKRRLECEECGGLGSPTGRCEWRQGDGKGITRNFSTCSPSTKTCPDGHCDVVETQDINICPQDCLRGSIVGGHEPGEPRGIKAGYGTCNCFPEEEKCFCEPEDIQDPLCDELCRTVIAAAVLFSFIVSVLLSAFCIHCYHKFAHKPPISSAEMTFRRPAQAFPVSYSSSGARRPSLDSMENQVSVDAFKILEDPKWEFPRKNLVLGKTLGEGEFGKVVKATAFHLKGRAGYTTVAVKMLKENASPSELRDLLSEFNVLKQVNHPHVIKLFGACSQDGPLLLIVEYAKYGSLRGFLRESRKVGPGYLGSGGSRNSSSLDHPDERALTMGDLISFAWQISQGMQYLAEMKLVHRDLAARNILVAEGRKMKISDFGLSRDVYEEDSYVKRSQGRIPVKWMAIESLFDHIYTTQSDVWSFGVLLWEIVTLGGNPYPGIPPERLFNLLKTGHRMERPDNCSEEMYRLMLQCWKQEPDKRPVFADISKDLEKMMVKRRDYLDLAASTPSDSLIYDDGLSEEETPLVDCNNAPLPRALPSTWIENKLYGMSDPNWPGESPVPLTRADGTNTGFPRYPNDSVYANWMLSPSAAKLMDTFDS

Sequence of Protein-tyrosine kinase 2-beta (Homo sapiens) (Q14289 whole entry, looked up): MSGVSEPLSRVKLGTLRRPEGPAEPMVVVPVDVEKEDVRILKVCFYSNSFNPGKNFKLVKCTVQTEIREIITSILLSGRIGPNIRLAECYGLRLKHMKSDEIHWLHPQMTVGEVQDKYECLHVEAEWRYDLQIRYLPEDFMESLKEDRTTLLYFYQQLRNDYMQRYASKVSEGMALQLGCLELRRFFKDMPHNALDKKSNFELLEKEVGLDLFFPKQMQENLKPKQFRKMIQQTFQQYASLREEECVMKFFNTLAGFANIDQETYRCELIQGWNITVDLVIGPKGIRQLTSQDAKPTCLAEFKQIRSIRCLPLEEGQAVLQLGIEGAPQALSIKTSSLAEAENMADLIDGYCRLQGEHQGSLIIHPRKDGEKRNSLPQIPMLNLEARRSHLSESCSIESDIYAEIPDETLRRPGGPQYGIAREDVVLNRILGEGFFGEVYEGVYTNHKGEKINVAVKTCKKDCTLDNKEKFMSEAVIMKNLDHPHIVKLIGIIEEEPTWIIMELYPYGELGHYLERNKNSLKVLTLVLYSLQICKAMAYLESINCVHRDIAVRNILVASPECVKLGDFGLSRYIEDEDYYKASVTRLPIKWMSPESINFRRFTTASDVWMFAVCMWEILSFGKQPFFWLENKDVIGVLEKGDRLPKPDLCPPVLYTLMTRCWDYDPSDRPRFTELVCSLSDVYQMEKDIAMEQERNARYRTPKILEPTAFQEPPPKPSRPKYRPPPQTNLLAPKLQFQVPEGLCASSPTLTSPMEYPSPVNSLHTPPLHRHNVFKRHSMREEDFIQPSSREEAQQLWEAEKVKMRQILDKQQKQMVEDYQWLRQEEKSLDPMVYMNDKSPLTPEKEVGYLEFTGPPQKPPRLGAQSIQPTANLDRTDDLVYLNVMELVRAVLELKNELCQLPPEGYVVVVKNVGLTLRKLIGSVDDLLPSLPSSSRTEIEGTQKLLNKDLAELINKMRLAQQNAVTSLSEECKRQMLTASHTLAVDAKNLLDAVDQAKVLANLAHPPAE
Sequence of Platelet-derived growth factor receptor beta (Homo sapiens) (P09619 whole entry): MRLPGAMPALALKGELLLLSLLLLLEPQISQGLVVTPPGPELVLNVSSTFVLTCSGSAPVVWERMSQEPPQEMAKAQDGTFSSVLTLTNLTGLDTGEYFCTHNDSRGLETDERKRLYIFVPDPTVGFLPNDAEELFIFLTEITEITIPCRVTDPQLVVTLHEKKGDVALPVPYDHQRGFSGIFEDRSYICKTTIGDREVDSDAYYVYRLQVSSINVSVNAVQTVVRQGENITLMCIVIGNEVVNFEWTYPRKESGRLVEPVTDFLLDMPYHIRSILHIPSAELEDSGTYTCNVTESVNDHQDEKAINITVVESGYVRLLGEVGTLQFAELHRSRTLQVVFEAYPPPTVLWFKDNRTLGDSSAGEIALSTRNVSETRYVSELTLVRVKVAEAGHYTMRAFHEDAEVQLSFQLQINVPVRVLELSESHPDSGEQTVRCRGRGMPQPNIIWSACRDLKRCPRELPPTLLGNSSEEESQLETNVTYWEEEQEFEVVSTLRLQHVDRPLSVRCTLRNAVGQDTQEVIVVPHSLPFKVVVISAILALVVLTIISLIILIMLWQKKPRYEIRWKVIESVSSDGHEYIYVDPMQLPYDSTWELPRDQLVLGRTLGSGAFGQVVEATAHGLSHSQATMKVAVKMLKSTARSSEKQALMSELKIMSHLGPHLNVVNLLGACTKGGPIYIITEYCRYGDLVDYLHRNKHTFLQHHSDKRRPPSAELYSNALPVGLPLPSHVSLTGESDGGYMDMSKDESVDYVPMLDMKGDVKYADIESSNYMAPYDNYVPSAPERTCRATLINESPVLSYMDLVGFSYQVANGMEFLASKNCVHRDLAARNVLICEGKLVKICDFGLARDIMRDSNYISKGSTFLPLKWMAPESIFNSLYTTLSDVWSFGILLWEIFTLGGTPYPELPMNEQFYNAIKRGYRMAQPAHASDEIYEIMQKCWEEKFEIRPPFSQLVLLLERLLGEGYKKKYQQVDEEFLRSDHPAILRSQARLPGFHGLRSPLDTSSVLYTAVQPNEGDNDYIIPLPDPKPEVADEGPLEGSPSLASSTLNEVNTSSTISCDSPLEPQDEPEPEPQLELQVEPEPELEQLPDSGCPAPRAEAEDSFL
Sequence of Tyrosine-protein kinase FRK (Homo sapiens) (P42685 whole entry): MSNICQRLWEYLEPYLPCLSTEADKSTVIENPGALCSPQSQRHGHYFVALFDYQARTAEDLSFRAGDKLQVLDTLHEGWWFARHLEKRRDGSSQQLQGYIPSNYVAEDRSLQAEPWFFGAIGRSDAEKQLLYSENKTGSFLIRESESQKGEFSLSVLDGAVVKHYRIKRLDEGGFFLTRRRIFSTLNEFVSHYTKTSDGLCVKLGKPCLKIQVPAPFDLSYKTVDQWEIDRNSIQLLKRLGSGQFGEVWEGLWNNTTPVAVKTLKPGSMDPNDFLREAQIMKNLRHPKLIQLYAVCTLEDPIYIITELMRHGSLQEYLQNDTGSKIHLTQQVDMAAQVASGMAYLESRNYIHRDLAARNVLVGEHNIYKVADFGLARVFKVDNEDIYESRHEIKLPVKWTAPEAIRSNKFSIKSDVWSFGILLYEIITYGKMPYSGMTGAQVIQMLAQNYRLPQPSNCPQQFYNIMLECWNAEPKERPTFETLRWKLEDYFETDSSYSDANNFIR
Sequence of Proto-oncogene tyrosine-protein kinase receptor Ret (Homo sapiens), P07949 [V804L] (P07949 whole entry V804L): as the sequence (P07949 whole entry Y791F) above, with F791Y, V804L counted along it
Sequence of Proto-oncogene tyrosine-protein kinase receptor Ret (Homo sapiens) (P07949 whole entry): as the sequence (P07949 whole entry Y791F) above, with F791Y counted along it

| Structure (SMILES) | inhibition [1] | inhibition [2] | inhibition [3] | inhibition [4] | inhibition [5] | inhibition [6] | inhibition [7] | inhibition [8] | inhibition [9] | inhibition [10] |
| --- | --- | --- | --- | --- | --- | --- | --- | --- | --- | --- |
| CCn1c(-c2nonc2N)nc2c(C#CC(C)(C)O)ncc(OCC3CCNCC3)c21 | 44.6% | 1.13% | 1.21% | 9.34% | 29.7% | 6.89% | 26.3% | 6.2% | 28.5% | 5.3% |
| Nc1nonc1-c1nc2cnccc2n1C1CCCCC1 | 26.4% | 0.25% | 0.75% | -7.07% | -8.39% | 3.59% | 9.55% | 5.85% | 19.5% | 2.08% |
| CCn1c(-c2nonc2N)nc2c(C#CC(C)(C)O)nc(O[C@@H](CN)c3ccccc3)cc21 | 79.5% | -0.39% | 0.63% | 27% | 80.1% | 41.7% | 90% | 9.12% | 47.7% | 41.8% |
| NC(=O)c1sc(-n2cnc3cc(C(F)(F)F)ccc32)cc1OCc1ccccc1Br | 5.82% | 0.62% | -0.62% | 3.52% | -2.94% | 5.91% | 2.23% | 1.83% | 11.6% | 2.29% |
| Cc1cc(-c2ccco2)cc(C)c1/C=C/c1cncc(-c2nn[nH]n2)c1 | 2.67% | -0.44% | -0.05% | 1.24% | 0% | 1.88% | 3.21% | 8.81% | 1.72% | 2.21% |
| COc1cccc(COc2cc(-n3cnc4ccccc43)sc2C(N)=O)c1 | 8.32% | 0% | 0.01% | -3.42% | -2.02% | 0.11% | 7.33% | 0.81% | 0.07% | 0.47% |
| CCn1c(-c2nonc2N)nc2c(C#CC(C)(C)O)ncc(OC[C@@H]3CCCN3)c21 | 47.2% | -0.88% | 0.68% | 1.89% | 23% | 3.87% | 25.2% | 0.45% | 2.53% | 3% |
| COc1cc(C=NNc2ncnc3c2cnn3Cc2ccccc2)ccc1O | 26.4% | 0.54% | 1.85% | -6.73% | -1.9% | 7.87% | 46.3% | 1.82% | 11.1% | 7.69% |
| COc1cc2c(cc1Nc1nc(Nc3ccsc3C(N)=O)c3cc[nH]c3n1)N(C(=O)CN(C)C)CCC2 | 33.9% | 1.91% | 8.84% | 77.8% | 95.6% | 11.9% | 14.2% | 2.29% | 13.6% | 1.79% |
| CCn1c(-c2nonc2N)nc2c(C#CCN)ncc(OCCCN)c21 | 25.5% | -0.39% | -0.01% | -5.89% | 8.44% | 3.26% | 4.11% | 6.12% | 9.27% | 1.83% |
| NS(=O)(=O)c1ccc(N/C=C2\C(=O)Nc3ccc4ncsc4c32)cc1 | 86.8% | 2.34% | 3.93% | 7.28% | 43.6% | 30.4% | 71.3% | 47.3% | 73.9% | 30.5% |
| Fc1ccc(-c2ncn(C3CCNCC3)c2-c2ccnc(Oc3ccccc3)n2)cc1 | 5.68% | 1.48% | 1.29% | 4.92% | 6.66% | 3.19% | 7.03% | 1.33% | 5.85% | 1.85% |
| NS(=O)(=O)c1ccc(-c2ccc3c(NC(=O)C4CC4)n[nH]c3c2)cc1 | 5.87% | 1.62% | 1.3% | 6.65% | 5.61% | 3% | 8.48% | 2.82% | 4.4% | 3.34% |
| COc1cccc(-n2ncc3c(N/N=C/c4ccncc4)ncnc32)c1 | 81.2% | 2.72% | 5.75% | 11.5% | 16.5% | 9.73% | 50.3% | 7.23% | 31.1% | 18.4% |
